FLuc inh: blocks purified firefly luciferase enzyme activity; P08659; purified P. pyralis luciferase, luminescence, biochemical; Potency, µM (series often up to 115 µM), hits mostly inhibitors; 2.5% of 76,000 active; AID 1347043; also: nearly all actives have a fitted effect of over 65% in size
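Biochemical qHTS: compound (6-point titration) added to 10uM D-luciferin plus 10uM ATP in Tris acetate pH 7.5 buffer with Mg, Tween-20 and BSA, then purified enzyme at 10nM; light output imaged.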
HEK293 tox: kills HEK 293 cells | Potency, µM (doses to about 115 µM), for inactives: at the top dose activity change, negative = cytotoxicity, most hits filed as inhibitors | HEK 293 viability, ATP luminescence (CellTiter-Glo), 48-72 h | AID 1345083 | 6.6% of 94,000 active; also: nearly all actives have a fitted effect of over 60% in size
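Cells seeded first (HEK 293, 250 cells/well), then compound added by pintool. Incubation ran 48 or 72 hr at 37 degree Celsius. CellTiter-Glo was added and luminescence imaged after 10 min at room temperature.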
3T3 cytotox: NIH 3T3 cell cytotoxicity | NIH 3T3 viability, CellTiter-Glo ATP luminescence, 48-72 h | Potency, µM (doses to about 96.7 µM), for inactives: at the highest dose activity change, negative = cytotoxicity, most hits filed as inhibitors | 4.3% of 94,000 active; also: nearly all actives have a fitted effect of over 55% in size
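Viability of NIH 3T3 cells after 48 or 72 hr compound treatment at 37 °C was assessed by CellTiter-Glo, with luminescence imaged following a 10 min room-temperature step.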
hNpr1 antagonist: human Npr1 receptor antagonism | AID 1347048 | HEK293 hNpr1 GloSensor cGMP, ANP-stimulated luminescence | 1.6% of 76,000 active | Potency, µM (highest dose often 46.3 µM), for the others: top-dose activity change, negative = inhibition, most hits filed as inhibitors; calls by dose curve; also: nearly all actives have a fitted effect of over 60% in size
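HEK293 cells stably expressing human Npr1 and cGMP GloSensor pGS-40F, loaded 2 h with 2% GloSensor reagent, given compound 30 min at room temperature. Luminescence read before and 20 min after 0.1 nM hNppA.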
* = called active by the depositor; i = inactive; ? = inconclusive; · = no result given; ! = not active in a repeat; [ ] = another dose, or the depositor's remark. An excerpt weighted towards active compounds, which were near 11% of everything screened. Unless noted, calls follow the shape of the dose curve; as a rule, active = well fitted curve in the direction sought with a large enough effect; inconclusive = small, poorly fitted or top-dose-only effect, or another doubt; inactive = no such curve, though single readings can be large; an effect the other way counts as inactive or inconclusive. % is scaled to controls: 0 for no effect and ±100 for the full control effect; potency is read from the fitted curve at half-maximal effect.

SMILES | FLuc inh | HEK293 tox | 3T3 cytotox | hNpr1 antagonist
CC(C)CCNC(=O)C1CCN(C(=O)c2ncn3c2COC(c2ccc(F)cc2)C3)CC1 (stereo not drawn) | ? | -0.9% | -15.2% | 2.3%
O=[S+]1([O-])NC2(CCN(Cc3ccncc3)CC2)CNc2ccccc21 | i | -3.1% | -23.0% | 4.6%
CC(=O)N1CC(N2C(=O)c3c(c(C)nn3-c3ccccc3)C2C2CC2)C1 (stereo not drawn) | · | 3.7%[172 µM] | ? | ·
O=C(N[C@H]1C[C@H]2C(=O)Nc3ccc(-c4cccs4)cc3C(=O)N2C1)c1ccccc1 | i | 31.6µM* | ? | ?
Cc1c(CN2CC(=O)N(CC(C)C)CC(OCc3ccccc3F)C2)c(=O)n(-c2ccccc2)n1C (stereo not drawn) | i | -0.3% | -7.0% | 4.1%
CCOC(=O)CN(C(=O)CC1CCCC1)[C@H]1C[C@H]2CCOC[C@H]2C1 | · | -4.0% | ? | ·
O=C(NCCc1ccccc1)N1CC(Oc2ccccc2-c2nc(-c3ccccc3)no2)C1 | ? | 22.4µM* | 28.2µM* | -4.6%
Cn1c2c(c3cc(F)ccc31)CN(C(=O)Nc1ccc(Cl)cc1)CC2 | 25.1µM* | ? | 28.2µM* | -14.7%
CCN1CCN(C(=O)c2cc(C(C)(C)C)nc3c2cnn3C)CC1 | · | -25.7%[172 µM] | ? | ·
Cc1nc(CN2C(=O)OC3(CCN(CCc4ccccc4)CC3)C2(C)c2ccccc2)cs1 (stereo not drawn) | i | ? | -22.4% | -10.0%
CC1=C[C@@H](CNC(C)C)[C@H](C(C)C)C[C@H]1Cc1nnc(-c2ccc([N+](=O)[O-])cc2)o1 | i | 79.4µM* | 89.1µM* | -12.5%[70.6 µM]
COc1ccc(-c2ccccc2C(=O)N(C)CC#N)nn1 | · | -1.5%[172 µM] | i | ·
Cn1ccnc1CN1C[C@@H](F)[C@@H](OCc2nc3ccc(C(F)(F)F)cc3[nH]2)C1 | i | -12.0%[172 µM] | -2.3%[138 µM] | -0.8%[70.6 µM]
CCc1nc2c(c(-c3ccc(Cl)cc3)n1)CN([S+](=O)([O-])c1cccc(C(F)(F)F)c1)CC2 | i | -14.9% | -31.5% | 9.7%
CCC1Oc2ccc(NC(=O)C3CCCC3)cc2CN(Cc2ccccc2Cl)C1=O (stereo not drawn) | i | 79.4µM* | ? | -4.8%
CN1CC(=O)N(c2ccccc2F)Cc2c(NC3CCOCC3)ncnc21 | · | 0.8% | -17.6% | ·
Cn1cc(-c2ccccc2)c2nc(COc3ccc(Cl)cc3)cn2c1=O | i | ? | 50.1µM* | -21.2%[70.6 µM]
COc1ccc(F)cc1-c1ccc(CN2CCC(N[S+](=O)([O-])c3cccc(C(F)(F)F)c3)C2)cc1 (stereo not drawn) | · | 20µM* | 12.6µM* | ·
CC(C)(C)c1ccc(-c2cc(C[C@H]3CNCC[C@H]3CC(=O)N3CCN(c4ccc(F)cc4)CC3)no2)cc1 | i | ? | ? | -2.6%
c1ccc2oc([C@H]3CCN(C4CCOCC4)C3)nc2c1 | 79.4µM* | -12.8%[230 µM] | i | -2.9%[70.6 µM]
CCOC(=O)CCNC(=O)N1CCOc2ccc(CN3CCc4ccccc4C3)cc2C1 | i | -10.3% | -7.0% | 3.4%
COc1ccc(NC(=O)Nc2cccn3nc(C(C)C)nc23)cc1 | 44.7µM* | ? | ? | -12.3%
Cn1ncc2c(C(=O)NCc3cccc(Cl)c3)cc(-c3cccc(C(F)(F)F)c3)nc21 | · | -18.1% | ? | ·
COc1ccccc1CN1Cc2cc(NC(=O)Cc3ccc(F)cc3)ccc2OC(C)C1=O (stereo not drawn) | i | ? | ? | -15.1%
CC(C)Cn1c(CNC(=O)OC(C)(C)C)nc2cccnc21 | i | ? | 44.7µM*! | 4.8%[70.6 µM]
SMILES | FLuc inh | HEK293 tox | 3T3 cytotox | hNpr1 antagonist
O=C(NCc1cccc(F)c1)C1CCCN(c2nc3ncccc3o2)C1 (stereo not drawn) | i | -3.0%[172 µM] | ? | 0.0%[70.6 µM]
O=C1COCC2(CN1Cc1ccccc1)CN(C(=O)c1ccc(F)c(Cl)c1)C2 | i | -5.2%[172 µM] | 89.1µM* | 1.9%[70.6 µM]
O=[S+]1([O-])NCC2(CCCN(Cc3ccc(C(F)(F)F)cc3)C2)Nc2ccccc21 (stereo not drawn) | i | 31.6µM* | ? | -17.1%
CCCn1cc(-c2ccnc(NC3CCN(Cc4ccccn4)CC3)n2)c(C)n1 | i | 28.2µM* | ? | -5.7%
O=C(Nc1ccc(-c2nnc3n2CCCC3)cc1)c1ccccc1F | i | 1.7% | 2.4% | -0.5%
Cc1ccc(C(=O)N2CCC(n3cc(-c4nc(C(C)C)no4)nn3)CC2)cc1F | i | ? | -26.4% | -17.7%
COCCNc1cc2c(cn1)CN(Cc1ccccc1)CCN2 | ? | ? | ? | -2.7%[70.6 µM]
O=C(NCc1cccc(C(F)(F)F)c1)c1nc2sccn2c1-c1ccc(C(F)(F)F)cc1 | · | 39.8µM* | ? | ·
O=C(NC1CCN(c2cc(-c3ccc(F)cc3)[nH]n2)C1)c1c[nH]c2ccccc12 (stereo not drawn) | i | 39.8µM* | 31.6µM* | -23.1%
COCCNC[C@@H]1C=C(C)[C@H](Cc2nnc(-c3ccc(N(C)C)cc3)o2)C[C@H]1C(C)C | i | 25.1µM* | 39.8µM* | -1.2%[70.6 µM]
Cc1ccc(C(=O)N2CCCC(n3cc(-c4nc(-c5ccccc5)no4)nn3)C2)s1 (stereo not drawn) | ? | ? | ? | 10µM*
Cc1ccc(C2Cn3nnc(-c4noc(-c5cccs5)n4)c3CO2)cc1 (stereo not drawn) | i | -2.3% | -2.5% | 11.1%
CN1CCN(CCNC(=O)c2ccc3c(c2)N(S(=O)(=O)c2ccccc2F)CC3)CC1 | i | -22.4% | ? | -3.1%
O=C(c1ccn[nH]1)N1CC(c2ncc3c(-c4cccc(C(F)(F)F)c4)nccn23)C1 | i | ? | ? | -1.2%[70.6 µM]
COc1cccc(-c2noc(Nc3cc(C)cc(C)c3)n2)c1OC | 20µM* | ? | ? | -19.3%
CC(=O)Nc1ccc(C2(C(=O)N3CCN(c4ccccc4)CC3)CCCCC2)cc1 | i | ? | ? | -12.0%
COCC(=O)NC[C@@H]1C=C(C)[C@H](Cc2nc3ccc(Cl)cc3[nH]2)C[C@H]1C(C)C | i | ? | 70.8µM* | 1.1%[70.6 µM]
COc1ccc(F)cc1-c1ccc(CN2CCCCC2C(=O)NCc2cccnc2)cc1 (stereo not drawn) | · | 50.1µM* | ? | ·
CC(=O)Nc1ccc(-c2ccc(=O)n3c2[C@@H]2C[C@@H](CN(S(=O)(=O)c4ccc(Cl)cc4)C2)C3)cc1 | i | 14.1µM* | -7.3% | 2.9%
CN(C)C(=O)C1CCCN1Cc1ccc(-c2cncnc2)cc1 (stereo not drawn) | · | i | -12.5%[138 µM] | ·
CCCOc1ccccc1C(C)Nc1nc(-c2cccnc2)nc2c1CNC2 (stereo not drawn) | i | 79.4µM* | ? | -29.0%
O=C(c1ccccc1Cl)N1CCCC2(CNc3ncccc3[S+](=O)([O-])N2)C1 (stereo not drawn) | · | -6.5% | -1.3% | ·
CCOc1ccc2c(n1)CCN(C(=O)Nc1ccc(C)c(C)c1)C2 | 28.2µM* | ? | ? | -9.9%
Cc1ncsc1CN1CC[C@@H]2C(=O)NCCCCCCN(Cc3ccncc3)[C@@H]2C1 | i | ? | ? | -9.5%
COc1cc2c(cc1OC)C(CNS(=O)(=O)c1ccc(C)cc1)N(C(=O)NC(C)(C)C)CC2 (stereo not drawn) | i | ? | -26.8% | 4.9%
Fc1ccc2nc(CO[C@H]3CN(Cc4cnc5ccccc5c4)C[C@H]3F)[nH]c2c1 | i | 70.8µM* | ? | ?
O=C(NCc1ccccc1Cl)c1nc2sccn2c1-c1cccc(C(F)(F)F)c1 | · | 25.1µM* | ? | ·
COc1ccccc1-c1ccc(CN2CCCCC2C(=O)NC2CCCC2)cc1 (stereo not drawn) | · | 35.5µM*! | ? | ·
Cc1ccc(C2c3cc(OCc4nc(C(=O)NCC(C)C)co4)ccc3CCN2C(=O)C2CC2)cc1 (stereo not drawn) | i | 39.8µM* | ? | -1.1%
